An excerpt weighted towards active compounds, which were near 3.2% of everything screened.
AmpC detergent: AmpC beta-lactamase inhibition with detergent present | AmpC hydrolysis of nitrocefin, absorbance 480 nm, 0.01% Triton | Potency, µM (highest dose often 114 µM), usual class: inhibitors | 370,000 compounds, 0.041% hits | AID 485294; also: nearly all actives have a fitted effect of over 25% in size
Target sequence (P00811 whole entry, looked up): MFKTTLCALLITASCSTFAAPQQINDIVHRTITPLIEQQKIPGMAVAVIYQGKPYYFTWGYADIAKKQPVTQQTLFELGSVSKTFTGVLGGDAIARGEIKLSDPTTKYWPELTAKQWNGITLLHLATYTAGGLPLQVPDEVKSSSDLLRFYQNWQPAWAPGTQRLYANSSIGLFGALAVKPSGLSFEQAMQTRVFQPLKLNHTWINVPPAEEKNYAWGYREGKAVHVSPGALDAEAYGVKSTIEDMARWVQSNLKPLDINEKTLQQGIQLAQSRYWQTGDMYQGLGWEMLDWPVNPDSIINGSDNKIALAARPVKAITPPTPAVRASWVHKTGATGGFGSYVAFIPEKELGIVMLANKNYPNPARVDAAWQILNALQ
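AmpC (5.3 nM in the dispensed reagent) in 20 mM phosphate pH 7.0 with 0.01% (detergent screen) or 0.0001% Triton X-100 was preincubated with compounds for 15 min at room temperature. Nitrocefin was then added from an 800 uM solution, and hydrolysis was followed at 480 nm.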
Sm TGR block: blocks Schistosoma mansoni thioredoxin glutathione reductase | AID 485364 | 360,000 compounds, 3% hits | purified TGR, DTNB reduction, TNB absorbance 405 nm | Q962Y6 | Potency, µM (doses to about 114 µM), usual class: inhibitors; also: nearly all actives have a fitted effect of over 60% in size
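TGR 20 nM + NADPH 100 uM (dispensed conc.), cpd preinc 15 min RT; start with NADPH (500 uM addition) then DTNB (15 mM addition). Kinetic TNB absorbance, 405 nm filter. Four-parameter Hill fit across titration.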
AMA1-RON2 inh: disrupts binding of P. falciparum AMA1 to RON2; AlphaScreen AMA1-biotinylated RON2 peptide binding; Potency, µM (titrated, usually from 58.2 µM), hits mostly inhibitors; 360,000 compounds, 0.2% hits; AID 720542; also: nearly all actives have a fitted effect of over 45% in size
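AMA1 (3D7) with his tag at 25 nM final met compounds first, then biotinylated RON2 peptide at 25 nM; detection used donor plus acceptor beads, 10 µg/mL apiece, read by AlphaScreen after 30 min at room temperature.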
RE007 growth inh: less growth of the S. pombe RE007 Vpr strain. S. pombe RE007 Vpr strain, BacTiter-Glo ATP luminescence, 24 h. Potency, µM (highest dose often 92.2 µM), hits mostly inhibitors. 360,000 compounds, 0.21% hits. AID 651644; active = well fitted falling curve with a large enough effect; inconclusive = small, poorly fitted or top-dose-only effect; inactive = no such curve, though single readings can be large or run the other way; also: nearly all actives have a fitted effect of over 50% in size
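Fission yeast strain RE007, carrying one chromosomally integrated HIV-1 vpr copy, was seeded at OD 0.01 in PMG+AL medium with 23 nL pinned compound. After 24 h at 30 °C and 99% humidity, viability was read by BacTiter-Glo luminescence.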
AmpC no deterg: blocks E. coli AmpC beta-lactamase in detergent-free assay; Potency, µM (doses to about 57.1 µM), actives largely listed as inhibitors; AID 485341; P00811; 330,000 compounds, 0.52% hits; AmpC nitrocefin hydrolysis, absorbance 480 nm, 0.0001% Triton; also: nearly all actives have a fitted effect of over 20% in size
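20 mM phosphate pH 7.0 + 0.01% (detergent screen) or 0.0001% Triton X-100; 5.3 nM AmpC reagent; cpd preinc 15 min RT; nitrocefin (800 uM stock) to start; A480 q20 s × 4 min; Activity was normalised to no-enzyme and no-compound control wells.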
Hits are given with their value; 0 = inactive; ? = inconclusive; - = no result shown. Unless noted, calls follow the shape of the dose curve; as a rule, active = well fitted curve in the direction sought with a large enough effect; inconclusive = small, poorly fitted or top-dose-only effect, or another doubt; inactive = no such curve, though single readings can be large; an effect the other way counts as inactive or inconclusive.

SMILES	AmpC detergent	Sm TGR block	AMA1-RON2 inh	RE007 growth inh	AmpC no deterg
O=C(Nc1cccc(-c2ccc(N3CCOCC3)nn2)c1)c1ccc(Cl)cc1	?	0	0	0	32µM
CCOc1ccc(Nc2nc(N)c(C(=O)c3ccccc3Cl)s2)cc1	0	0	-	-	-
COc1ccc(-n2c(=O)c3c(c4cc(OC)ccc4n3C)n(Cc3ccc(F)cc3Cl)c2=O)cc1	0	0	-	-	-
COc1ccccc1NC(=O)CSCc1cc(=O)c2c(C)cc(C)cc2[nH]1	0	0	-	-	-
COc1ccc(CCN2C(=O)c3oc4cc(C)cc(C)c4c(=O)c3C2c2ccc(F)cc2)cc1OC (stereo not given)	0	0	-	-	-
COc1cc2c(cc1OC)C(c1ccco1)CC(=O)N2 (stereo not given)	?	0	0	0	0
CN(Cc1ccccc1F)c1nc(-c2cccnc2)nc2ccccc12	?	0	0	0	0
O=S(=O)(c1ccc(F)cc1)c1snnc1-c1ccccc1	0	35µM	0	0	0
CN(C)c1ccc(/C=C/C(=O)c2cc(Cl)ccc2O)cc1	0	?	14.1µM	0	0
O=C(/C=C/c1ccccc1)NC(=S)Nc1ccc(N2CCOCC2)cc1	0	0	0	0	0
CC(O)c1nc2ccccc2n1Cc1ccccc1 (stereo not given)	0	5.62µM	0	0	0
CCNc1nc(N)nc(Oc2ccc(OCC(=O)OC)nn2)n1	0	0	-	-	-
Cc1ccc(C)c(NC(=O)Cn2c(=O)n(Cc3ccc4c(c3)OCO4)c(=O)c3oc4ccccc4c32)c1	0	0	-	-	-
Cc1ccc(N(C(=O)c2snc(C(N)=O)c2N)C(C(=O)NC2CCCC2)c2ccco2)cc1 (stereo not given)	0	40µM	0	0	0
CC(C)c1nnc(NC(=O)c2nc(S(=O)(=O)Cc3ccccc3F)ncc2Cl)s1	0	32µM	0	0	0
Cc1ccc(CN2CCN(/N=C\C=C\c3ccccc3)CC2)cc1	0	0	13µM	0	0
COc1ccc2c(c1)Cc1sc(NC(C)=O)nc1-2	0	56µM	0	0	0
CCOC(=O)N1CCN(c2ncnc3nc[nH]c23)CC1	?	0	0	0	45µM
CC(C)Oc1ccc(CNC(=O)c2ccc(NC(=O)c3nsc4ccccc34)cc2)cc1	0	0	-	-	-
COc1ccc(OC)c(Nc2nc3ccccc3n3c(C)nnc23)c1	0	0	-	-	-
Cn1cnnc1SCC(=O)Nc1nc(-c2ccccc2)cs1	79µM	0	0	0	0
O=C(/C=C/c1ccco1)OCc1nnc(-c2ccc(Cl)cc2)o1	0	11µM	0	0	0
COc1ccccc1N1CCN(/N=C/c2cccc(Cl)c2)CC1	0	0	14.1µM	?	0
O=C(CBr)N1CCc2ccccc2C(c2ccccc2)C1 (stereo not given)	0	3.5µM	0	0	0
CCOc1ccc(NCc2nnc(SCc3ccccc3Cl)n2-c2ccccc2)cc1	0	0	27µM	0	0
SMILES	AmpC detergent	Sm TGR block	AMA1-RON2 inh	RE007 growth inh	AmpC no deterg
Cc1ccc(C)c(CN2C(=O)c3ccccc3S(=O)c3ccc(C(=O)NCCc4ccc(Cl)cc4)cc32)c1 (stereo not given)	0	0	-	-	-
Cc1ccc(OCCn2c(C3CC(=O)N(Cc4ccccc4)C3)nc3ccccc32)cc1 (stereo not given)	?	0	0	0	45µM
CCN(CC)Cc1cc(C(=O)O)c(-c2ccccc2)o1	0	0	0	0	0
CN1CCN(c2ccc(NC(=S)NC(=O)/C=C/c3ccco3)cc2)CC1	0	50µM	0	?	0
CCSc1nc(-c2ccc(OC)cc2)nc2c1Cc1c(CO)cnc(C)c1O2	0	0	-	-	-
CCCN(CCC)c1nc(Cl)nc(NCc2ccco2)n1	0	0	0	0	0.16µM
O=C(c1ccc2c(c1)OCO2)N1CCN(c2ccc(F)cc2)CC1	0	0	0	0	0
N/C(Cc1cccc2ccccc12)=N\OC(=O)c1ccc(Br)o1	0	44.7µM	-	-	0
Cc1cc(C(=O)COC(=O)c2cc(O)c3ccccc3c2O)c(C)n1CC1CCCO1 (stereo not given)	0	20µM	0	0	0
O=C(COCc1cc(-c2ccc(F)cc2)on1)Nc1cc(F)ccc1F	0	0	-	-	-
